The nature of test [1]: binders of probe aFSTL3 on microarray, primary screen, stem cell growth factor project, biochemical, small-molecule microarray, fluorescence 635/667 (AID 1064).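 Note: measures binding of the biotinylated anti-FSTL3 antibody to printed compounds.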 Particulars: higher = more signal.
Test [2] can be described thus: binders from COS7 lysate, DM2A8 probe, primary screen, torsin A project, cell lysate, small-molecule microarray, fluorescence 635/667 (AID 1065). The conditions noted are these: higher = more signal, COS7 lysate expressing mutant human TOR1A.
Test [3] in a line: binders of probe aFGF2 on microarray, primary screen, stem cell growth factor project, biochemical, small-molecule microarray, fluorescence 635/667 (AID 1067).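 Note: measures binding of biotinylated aFGF2 protein to printed compounds on slides; z-score merges feature fluorescence and signal-to-noise across triplicate slides.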 Particulars: higher = more signal.
Test [4] can be described thus: binders of probe aFGF10 on microarray, primary screen, stem cell growth factor project, biochemical, small-molecule microarray, fluorescence 635/667 (AID 1071).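 Note: score merges 667 nm spot intensity and signal to noise from triplicate slides.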 Particulars: higher = more signal.
In test [5] the target is Neurogenic locus notch homolog protein 2 (Homo sapiens) (UniProt Q04721). Put plainly: Notch2 binders on small-molecule microarrays, primary screen, biochemical, small-molecule microarray, 635 nm fluorescence, stem cell growth factors (AID 1073). The conditions noted are these: Notch2 binding, higher = more signal.
Chain of Neurogenic locus notch homolog protein 2 (Homo sapiens) (Q04721 whole entry, looked up, canonical isoform): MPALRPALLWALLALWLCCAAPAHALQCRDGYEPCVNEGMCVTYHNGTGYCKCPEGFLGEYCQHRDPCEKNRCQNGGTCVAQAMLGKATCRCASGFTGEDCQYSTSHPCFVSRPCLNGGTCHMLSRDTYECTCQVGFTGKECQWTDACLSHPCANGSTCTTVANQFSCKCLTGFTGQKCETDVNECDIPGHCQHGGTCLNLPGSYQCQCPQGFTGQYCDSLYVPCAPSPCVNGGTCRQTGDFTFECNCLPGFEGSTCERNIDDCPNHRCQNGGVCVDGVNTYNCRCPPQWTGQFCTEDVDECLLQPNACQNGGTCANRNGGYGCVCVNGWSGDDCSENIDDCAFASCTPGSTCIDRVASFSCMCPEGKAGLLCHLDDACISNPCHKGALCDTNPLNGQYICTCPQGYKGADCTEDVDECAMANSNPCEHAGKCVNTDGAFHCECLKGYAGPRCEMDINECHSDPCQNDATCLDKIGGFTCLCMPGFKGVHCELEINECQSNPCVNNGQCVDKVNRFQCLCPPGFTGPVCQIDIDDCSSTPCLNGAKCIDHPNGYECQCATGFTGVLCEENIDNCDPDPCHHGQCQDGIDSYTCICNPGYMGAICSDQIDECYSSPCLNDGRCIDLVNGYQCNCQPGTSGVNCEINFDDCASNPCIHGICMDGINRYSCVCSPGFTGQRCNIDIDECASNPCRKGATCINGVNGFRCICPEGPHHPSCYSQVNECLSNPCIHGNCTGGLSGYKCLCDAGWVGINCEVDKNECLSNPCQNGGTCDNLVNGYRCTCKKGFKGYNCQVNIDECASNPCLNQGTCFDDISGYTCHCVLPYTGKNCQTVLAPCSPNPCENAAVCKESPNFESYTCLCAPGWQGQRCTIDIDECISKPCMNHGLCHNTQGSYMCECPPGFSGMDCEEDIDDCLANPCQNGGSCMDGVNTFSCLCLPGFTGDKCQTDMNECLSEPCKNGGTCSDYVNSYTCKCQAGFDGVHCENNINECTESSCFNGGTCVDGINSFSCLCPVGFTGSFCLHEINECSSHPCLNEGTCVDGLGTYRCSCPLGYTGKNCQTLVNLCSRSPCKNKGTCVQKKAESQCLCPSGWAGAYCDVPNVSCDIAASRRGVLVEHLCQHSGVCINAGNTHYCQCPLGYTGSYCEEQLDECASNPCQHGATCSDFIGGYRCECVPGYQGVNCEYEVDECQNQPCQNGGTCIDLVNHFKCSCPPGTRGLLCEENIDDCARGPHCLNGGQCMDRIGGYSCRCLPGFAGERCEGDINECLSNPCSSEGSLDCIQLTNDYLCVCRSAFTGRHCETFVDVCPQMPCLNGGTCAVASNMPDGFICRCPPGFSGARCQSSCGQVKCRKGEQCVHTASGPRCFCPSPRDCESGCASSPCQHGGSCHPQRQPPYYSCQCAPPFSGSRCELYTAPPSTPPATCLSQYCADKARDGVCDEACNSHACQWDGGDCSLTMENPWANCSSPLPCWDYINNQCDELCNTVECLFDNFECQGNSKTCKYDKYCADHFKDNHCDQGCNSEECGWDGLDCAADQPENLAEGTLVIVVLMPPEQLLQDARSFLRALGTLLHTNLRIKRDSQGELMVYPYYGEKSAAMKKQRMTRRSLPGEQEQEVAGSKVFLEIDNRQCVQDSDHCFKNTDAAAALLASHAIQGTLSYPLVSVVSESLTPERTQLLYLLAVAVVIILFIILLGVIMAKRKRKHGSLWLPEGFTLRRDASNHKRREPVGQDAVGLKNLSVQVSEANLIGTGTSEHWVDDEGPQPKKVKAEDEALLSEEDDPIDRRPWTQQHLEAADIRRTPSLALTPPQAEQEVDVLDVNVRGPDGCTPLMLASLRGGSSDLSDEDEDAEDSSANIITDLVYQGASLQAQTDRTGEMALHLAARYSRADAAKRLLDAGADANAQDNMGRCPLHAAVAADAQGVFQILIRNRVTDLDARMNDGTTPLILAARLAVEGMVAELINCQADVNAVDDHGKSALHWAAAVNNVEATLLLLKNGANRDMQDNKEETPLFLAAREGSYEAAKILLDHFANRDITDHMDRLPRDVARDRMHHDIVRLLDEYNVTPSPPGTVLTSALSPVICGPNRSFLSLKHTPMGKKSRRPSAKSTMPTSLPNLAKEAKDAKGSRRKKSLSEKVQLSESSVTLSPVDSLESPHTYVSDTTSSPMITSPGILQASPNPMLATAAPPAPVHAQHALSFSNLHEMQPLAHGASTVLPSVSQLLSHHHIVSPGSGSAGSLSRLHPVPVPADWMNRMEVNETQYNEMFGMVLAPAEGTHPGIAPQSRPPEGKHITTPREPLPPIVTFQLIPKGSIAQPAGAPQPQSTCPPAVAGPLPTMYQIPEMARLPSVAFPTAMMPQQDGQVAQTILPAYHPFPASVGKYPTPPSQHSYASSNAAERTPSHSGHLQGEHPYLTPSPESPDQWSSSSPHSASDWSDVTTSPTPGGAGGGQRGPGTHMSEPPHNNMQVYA
The target in test [6] is Pro-neuregulin-1, membrane-bound isoform (Homo sapiens) (UniProt Q02297). The test can be described thus: NRG1 binders on small-molecule microarrays, primary screen, psychiatric disease protein project, biochemical, small-molecule microarray, fluorescence 635/667 (AID 1075).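 Note: score combines 667 nm spot fluorescence with signal to noise.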 The conditions noted are these: NRG1 binding, 635 nm fluorescence, higher = more signal.
Chain of Pro-neuregulin-1, membrane-bound isoform (Homo sapiens) (Q02297 whole entry, looked up, the tested form may be a part, canonical isoform): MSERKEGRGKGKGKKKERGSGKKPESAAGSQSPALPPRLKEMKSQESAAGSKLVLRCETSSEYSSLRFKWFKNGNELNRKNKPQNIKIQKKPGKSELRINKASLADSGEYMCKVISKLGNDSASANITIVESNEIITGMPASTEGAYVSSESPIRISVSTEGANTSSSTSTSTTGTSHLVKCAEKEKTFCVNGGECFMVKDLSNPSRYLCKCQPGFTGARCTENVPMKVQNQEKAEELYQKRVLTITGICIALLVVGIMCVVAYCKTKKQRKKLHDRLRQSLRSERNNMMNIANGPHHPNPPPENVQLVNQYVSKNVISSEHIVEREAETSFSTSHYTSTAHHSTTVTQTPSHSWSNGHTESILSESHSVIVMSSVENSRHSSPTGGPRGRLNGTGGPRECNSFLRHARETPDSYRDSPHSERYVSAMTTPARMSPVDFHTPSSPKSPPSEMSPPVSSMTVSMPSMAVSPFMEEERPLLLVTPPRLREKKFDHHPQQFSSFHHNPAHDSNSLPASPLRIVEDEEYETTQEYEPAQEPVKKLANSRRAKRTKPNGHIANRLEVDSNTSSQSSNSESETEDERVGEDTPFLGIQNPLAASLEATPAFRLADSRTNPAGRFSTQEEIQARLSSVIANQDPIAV
In test [7] the test system is Neuregulin-1 EGF-like domain. The test can be described thus: binders of neuregulin-1 EGF-like domain, primary screen, biochemical, small-molecule microarray, 635 nm fluorescence (AID 1081).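 Note: binding of the protein to compounds printed on small-molecule microarray slides.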 Particulars: small-molecule microarray binding, higher = more signal.
The nature of test [8]: FRG1 promoter luciferase signal modulators, primary screen, FRG1 inhibition for FSHD, cell-based, C2C12 myotubes, firefly/Renilla luciferase, luminescence (AID 1084). The conditions noted are these: higher = more signal, called active from +8 up or from −8 down.
Test [9] is described as follows: binders of probe aFST on microarray, primary screen, stem cell growth factor project, biochemical, small-molecule microarray, fluorescence 635/667 (AID 1086).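 Note: score merges 667 nm fluorescence with signal-to-noise of each printed compound spot.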 Particulars: higher = more signal.
Test [10] is described as follows: binders of probe aHhip on microarray, primary screen, stem cell growth factor project, biochemical, small-molecule microarray, fluorescence 635/667 (AID 1087).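 Note: score merges spot fluorescence at 667nm with spot signal to noise ratio.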 Particulars: higher = more signal.

Active and inactive are the calls of the source.

Turning to `CC(C)[Si]1(C(C)C)O[C@@H](c2ccccc2)c2cc(-c3ccc(-c4ccc(Cl)c(Cl)c4)o3)nc(CCc3ccccc3)c21`, the composite z-score was 0.662 in test [1]; -0.56 in test [2]; -0.16 in test [3]; -0.641 in test [4]; -0.868 in test [5]; -0.345 in test [6]. The composite z-score in test [7] was -0.314; in test [9], -0.363; in test [10], 0.269. Also, in test [8], the z-score is 0.838 (inactive).
On to `Cc1ccc(F)cc1S(=O)(=O)N[C@@H]1CCN(Cc2ccc(C(F)(F)F)cc2)C1`, for which the composite z-score in test [1] was -0.234; in [2], 0.588; in [3], -0.198; in test [4] it was -1.06; in test [5], -1.26; in test [6], 0.0824. Also, the composite z-score in test [7] is -0.19; in [9], -0.47; in test [10], -0.283. Also, in test [8], the z-score is -3.87 (inactive).
With `O=C1c2ccccc2[C@](Cc2ccccc2I)(C(=O)O)[C@H](c2ccc(CO)cc2)N1Cc1ccccc1C(F)(F)F`, the composite z-score in test [1] was -0.897; in test [2], 0.17; in [3], -0.21; in test [4], -0.278; in [5] it was 0.304; in [6], 1.62. For the same compound, the composite z-score is 1.26 in [7], -0.0423 in test [9] and -0.312 in test [10]. Besides, in [8], the z-score was -0.524 (inactive).
As to `Cc1ccc(N2C(=O)c3ccccc3[C@](C)(C(=O)NCCN3CCOCC3)[C@@H]2c2ccc(CO)cc2)nc1`, the composite z-score in test [1] is 1.54; in test [2], -0.653; in test [3], -0.0249; in test [4], -0.112; in test [5] it was -1.41; in test [6], -0.819. Further, the composite z-score in test [7] is 0.0367; in test [9] it was -0.748; in test [10], -0.287. Moreover, in [8], the z-score is 0.517 (inactive).
For the compound `NC(=O)[C@]1(Cc2ccccc2)N=C(c2ccc(OCCCO)cc2)O[C@@H]1c1ccccc1`, the composite z-score in [1] is 0.207; in [2], -0.911; in test [3], 0.0121; in test [4], 0.161; in test [5], 1.15; in test [6], 1.59. Moreover, the values for the composite z-score in [7], in [9] and in test [10] were 1.12, 0.503 and -0.214, respectively. Also, the z-score in test [8] was -0.573 (inactive).
For the compound `CN(C)CCCN1C(=O)[C@@]2(c3ccc([N+](=O)[O-])cc3)CC(=O)N(C3CCCCC3)[C@@H]2c2ccc(CO)cc21`, the composite z-score was -0.363 in [1]; -0.0124 in [2]; -0.107 in test [3]; 0.251 in test [4]; 0.166 in test [5]; -0.483 in [6]. Also, the composite z-score is -1.19 in test [7], 0.161 in test [9] and -0.353 in [10]. Further, in test [8], the z-score was 1.19 (inactive).
For `Cc1ccc(S(=O)(=O)N2CC(C(=O)O)=CCC2c2ccccc2)cc1` (stereo not given), the composite z-score in [1] is 0.578; in test [2], -0.0007; in test [3], -0.0128; in [4] it was 0.118; in [5] it was -0.0631; in [6] it was -0.0288. The composite z-score in test [7] was -0.11; in test [9], -0.513; in test [10] it was -0.204. In test [8], the z-score was -1.03 (inactive).
On to `O=C(NCc1ccccc1)[C@@H]1c2ccccc2C(=O)N(C2CCCCC2)[C@H]1c1ccc(CO)cc1`, for which the composite z-score in test [1] was -1.15; in test [2] it was 0.149; in test [3], -0.0407; in test [4], 0.57; in test [5], -0.287; in test [6] it was 1.68. In addition, the composite z-score in test [7] was 1.38; in test [9], -0.309; in test [10], -0.283. Further, in test [8], the z-score is -1.48 (inactive).
For the compound `CC(C)C[C@@H]1NC(=O)[C@@H]2C[C@H](C(=O)NCCCCN(C)C)[C@H](c3ccc(O)cc3)N2C1=O`, the composite z-score in [1] is 0.493; in [2], -0.202; in test [3], -0.167; in test [4] it was -1.02; in test [5] it was -1.32; in [6], -0.343. The composite z-score is 0.443 in [7], -0.819 in test [9] and -0.0296 in test [10]. The z-score in test [8] was 1.92 (inactive).
In the case of `[N-]=[N+]=NCc1ccccc1[C@@H]1OC(c2ccc(OCCCO)cc2)=N[C@]1(Cc1ccccc1)C(=O)O`, the composite z-score is 0.221 in test [1]; 0.163 in test [2]; 0.0909 in [3]; 1.04 in [4]; 0.526 in test [5]; 1.57 in test [6]. For the same compound, the composite z-score was 1.25 in [7], 0.461 in test [9] and -0.0581 in test [10]. In addition, the z-score in test [8] was 2.29 (inactive).
Regarding `C=CCN1C(=O)[C@]2(COC(c3ccc(OCCCO)cc3)=N2)Cc2ccccc21`, the composite z-score in test [1] stood at 0.842; in [2], 0.33; in test [3] it was 0.136; in test [4], 0.115; in [5], 0.595; in test [6] it was 0.977. Further, the values for the composite z-score in [7], in [9] and in test [10] were 1.08, 0.258 and -0.3, respectively. Further, the z-score in test [8] was -0.664 (inactive).

The values are drawn from PubChem BioAssay.
